Screening results as filed in PubChem BioAssay.
SENP8 block-1 = inhibitors of human SENP8 protease. 1.2% of 330,000 active. AID 2540. Q96LD8. inhibition, % at 10 µM. purified SENP8, Z-RLRGG-aminoluciferin cleavage, luminescence; in the data active = inhibition above about 50%
Target sequence (Q96LD8 whole entry, looked up): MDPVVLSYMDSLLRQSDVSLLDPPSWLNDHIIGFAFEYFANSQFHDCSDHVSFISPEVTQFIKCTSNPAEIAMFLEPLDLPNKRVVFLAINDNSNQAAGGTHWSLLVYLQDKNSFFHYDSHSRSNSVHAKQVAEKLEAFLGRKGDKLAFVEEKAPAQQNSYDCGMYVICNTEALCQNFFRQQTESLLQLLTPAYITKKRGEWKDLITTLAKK
SENP8 block-2 = blocks human SENP8 cleavage of Nedd8 substrate | Q96LD8 | 0.64% of 360,000 active | recombinant SENP8, Nedd8 substrate fluorescence | inhibition, % at 20 µM; in the data active = inhibition mostly above about 40%, no sharp cut-off; inactive = mostly below about 27%
SENP7 inh = inhibitors of human SENP7 protease; Q9BQF6; recombinant SENP7, Z-RLRGG-aminoluciferin luminescence, 40 min; inhibition, % at 5 µM; 1.5% of 330,000 active; AID 434973;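 active = inhibition above about 50% at the single test dose, limit read from the data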;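 also: plate controls were DMSO with enzyme for no effect and no enzyme buffer wells for full effect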
Target sequence (Q9BQF6 706-1050 limits assumed): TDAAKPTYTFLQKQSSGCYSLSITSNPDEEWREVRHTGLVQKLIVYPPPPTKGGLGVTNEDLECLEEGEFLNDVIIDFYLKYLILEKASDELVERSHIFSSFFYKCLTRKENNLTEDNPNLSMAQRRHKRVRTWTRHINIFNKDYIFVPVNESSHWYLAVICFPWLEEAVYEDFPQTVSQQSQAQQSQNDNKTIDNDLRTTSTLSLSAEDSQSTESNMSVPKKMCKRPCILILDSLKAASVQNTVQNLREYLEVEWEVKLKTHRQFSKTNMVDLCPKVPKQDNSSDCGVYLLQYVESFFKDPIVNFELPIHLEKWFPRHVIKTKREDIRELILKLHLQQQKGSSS
SENP6 block = SENP6 protease inhibition; Q9GZR1; Recombinant SENP6 catalytic domain, aminoluciferin luminescence; inhibition, % at 10 µM; 1.8% of 330,000 active; AID 2599;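 active = inhibition above about 50% at the single tested dose, limit read from the data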;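 also: plate controls were DMSO wells with enzyme for no effect and DMSO wells lacking enzyme for full effect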
Platelet DG rel = platelet dense granule release activity. 0.22% of 300,000 active. human platelet-rich plasma, SFLLRN dense granule ATP release, luminescence. inhibition, %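 (compounds screened at 7.5 µM in platelet-rich plasma)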;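 active = mean replicate score, as percent of positive control, at or above 50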
An asterisk follows results filed as active; · = not tested or not shown; ! = not active in a repeat. A selection: hits, their analogues and other compounds. The true share with any hit is near 2.4%.

SMILES	SENP8 block-1	SENP8 block-2	SENP7 inh	SENP6 block	Platelet DG rel
COc1cccc(N=Nc2ccc(O)c3ncccc23)c1	73*	34	62*	77*	18
F[B-](F)(F)COCc1ccccc1Br	·	14	·	·	·
O=C(Nc1cccnc1)c1ccc(Cl)c(S(=O)(=O)N2CCCCC2)c1	-4	7	-11	-2	0
Cc1cccc(NC2=C/C(=N/S(=O)(=O)c3cccs3)c3ccccc3C2=O)c1	·	103*	·	·	·
COc1cc2c(cc1OC)-c1cc(Nc3ccc(F)cc3)nc(=O)n1CC2	6	-224	-9	-12	95*
C/C(=N\NC(=O)c1ccc(-c2ccccc2)cc1)C1C(=O)c2ccccc2C1=O	8	28	1	3	-4
O=C(COC(=O)c1ccc(Cl)nc1)Nc1cccnc1Cl	-6	6	-4	-6	-5
CN(CC(=O)Nc1cccc(F)c1)C(=O)c1ccc2c(c1)CC(c1ccccc1)OC2=O (configuration not stated)	-12	-27	13	-11	·
Nc1nc(SCc2ccc(F)cc2)ns1	-16	2	-14	-9	-3
Cc1cc2nc3c(nc2cc1C)CCCC3	9	15	16	16	2
CCOc1ccc2noc3c2c1C(=O)c1ccccc1-3	43	70*	24	79*	1
Cc1ccc(OCCC(=O)NNC(=O)c2cc(C)oc2C)cc1	-10	21	7	-10	-2
Cc1cccc(NC(=O)COC(=O)CN2C(=O)c3ccccc3C2=O)c1	·	13	·	·	·
CCCn1c(O)c(N=NC(=O)CNC(=O)c2ccncc2)c2ccccc21	-5	18	10	-18	1
Cc1ccccc1C(=O)c1cccn1CC(=O)NCCCN1CCc2ccccc2C1	-2	10	-5	-6	-2
Cc1[nH]n(-c2ccccc2)c(=O)c1N=Nc1ccccc1O	-6	40*	-9	15	6
O=C1c2ccccc2-c2onc3ccc(N4CCCC4)c1c23	·	81*	·	·	8
CCOC(=O)c1cccc(NC(=O)c2cc3ccccc3o2)c1	1	-3	17	31	5
CC(CO)NS(=O)(=O)c1cccc(Cl)c1F (configuration not stated)	·	-1	·	·	·
CC1(C(=O)NS(=O)(=O)Cc2ccccc2)CCN1C(=O)Cc1cc(F)ccc1F (configuration not stated)	·	14	·	·	·
NC(=O)NC(=O)COC(=O)CCSc1ccccc1	-8	5	8	17	5
CCNC(=S)N/N=C1\C(=O)c2cccc3cccc1c23	-1	44*	-1	-11	-4
CNc1nc2c3ccccc3n(C(C)=O)c2s1	0	18	2	5	50*
CCCCn1c2c(c(=N)c3ccccc31)CCC2	3	11	-4	-10	123*
N#C/C(N=Nc1ccccc1O)=N\Nc1ccccc1O	74*	58*	-13	85*	14
SMILES	SENP8 block-1	SENP8 block-2	SENP7 inh	SENP6 block	Platelet DG rel
NS(=O)(=O)c1ccc(N/C=C\C(=O)c2ccc(F)cc2)cc1	64*	-432	70*	43	26
O=S(=O)(Nc1nc2ccccc2nc1N1CCc2ccccc2C1)c1ccc(Cl)cc1	0	-235	58*	37	11
Cc1nonc1C(=O)N/N=C/c1cccc(O)c1	87*	14	92*	84*	57*
CCOC(=O)c1cc2cc(OC)ccc2nc1C	0	-286	1	3	66*
O=C1C(=O)c2c(C(=O)c3ccccc3)coc2-c2ccccc21	5	61*	8	37	-1
COCCNC(=O)C1(C)CCCN(Cc2ccc(-n3ccnc3)cc2)C1 (configuration not stated)	·	13	·	·	·
O=c1[nH]c(S)c(/C=C2\C=Nc3ccccc32)s1	11	52*	11	25	0
Cc1ccccc1Nc1nc(-c2sc(NC(=O)c3ccccc3)nc2C)cs1	61*	·	61*	80*	5
N=c1oc2cc(O)ccc2cc1C(=O)Nc1ccccn1	21	·	-3	13	·
CC(=O)c1ccc(N=Nc2c(C)[nH]n(-c3ccccc3)c2=O)cc1	-1	48*	2	-6	-4
Cc1ccccc1NC1=C/C(=N\S(=O)(=O)c2ccc(C(=O)O)cc2)c2ccccc2C1=O	95*	88*	69*	94*	-2
CCc1csc(CCNC(=O)C2CCC(=O)N(CCc3cccc(F)c3)C2)n1 (configuration not stated)	5	5	1	1	-3
O=C(Nc1ccc2c(c1)OCCO2)c1cc(F)c(F)cc1Cl	-20	23	12	-3	8
CN(C(=O)c1ccc(NC(=O)Cc2cccc(NC(=O)C3CCN(C(=O)c4ccccc4)CC3)c2)cc1)C1CCCC1	-4	11	4	-12	·
COc1ccc(CCN2C(=O)CCC2(C)c2nnnn2-c2ccc3c(c2)OCCO3)cc1OC (configuration not stated)	·	2	·	·	·
Cc1ccc(NC2CCCN(C(=O)CSc3ccncc3)C2)cc1C (configuration not stated)	1	6	2	-12	-2
Cc1cc2nc(-c3ccco3)c(Cc3ccccc3C(F)(F)F)n2c(C)c1Br	·	-17	·	·	·
COc1ccc(NC(=O)c2nc3nc(C)cc(C(F)F)n3n2)cc1OC	-1	2	4	4	68*
O=C1c2ccccc2C(O)N1CCN1CCOCC1 (configuration not stated)	1	6	0	8	53*
Cc1ccc(/C(N)=N/OC(=O)/C=C/c2ccccc2)cc1	-5	7	0	12	1
COc1ccc(C(=O)N2CCCC(c3nc(-c4ccc(OC)c(OC)c4)no3)C2)c(OC)c1 (configuration not stated)	-4	13	2	-14	50*
COc1cc(-c2cc(=O)c3ccccc3o2)ccc1O	-3	12	-1	2	1
O=c1cc(COc2ncnc3ccccc23)nc2sccn12	-8	-11	-3	-7	1
O=C1/C(=C/c2cccs2)SC(=S)N1c1ccccc1	-1	13	-3	-7	-2
Cc1cc(=O)n2[nH]c(N)c(N=Nc3ccccc3F)c2n1	85*	32	86*	94*	8
SMILES	SENP8 block-1	SENP8 block-2	SENP7 inh	SENP6 block	Platelet DG rel
O=c1cc(COc2ncnc3c(Cl)cc(Cl)cc23)nc2sccn12	-1	-31	-5	-3	52*
Cc1cc(NC(=O)CSc2nc(C)c(C)n2CC(C)C)no1	-11	10	-4	-5	·
Cc1noc(/C=C/Nc2ccc(F)cc2F)c1[N+](=O)[O-]	84*	7	97*	87*	20
N#CC1=C(N)C(C#N)(C#N)[C@H](c2ccoc2)[C@H]2CN(Cc3ccccc3)CC=C12	84*	-498	77*	91*	4
Cc1cc2nc(-c3cccc(Br)c3)c(Cc3ccccc3)n2c(C)c1Br	·	-2	·	·	·
O=C1CSC(c2cccc([N+](=O)[O-])c2)N1CCc1ccccc1 (configuration not stated)	-3	10	-5	-10	0
